Source: PubChem BioAssay (National Center for Advancing Translational Sciences (NCATS))
GALK inh: inhibitors of human galactokinase; AID 1868; 270,000 compounds, 0.007% hits; Potency, µM (titrated, usually from 57.5 µM), inactives show at the highest dose activity change, negative = inhibition, actives largely listed as inhibitors; Purified GALK, Kinase-Glo residual ATP luminescence; P51570; further: potency means the concentration at half of the fitted maximal effect; on the % scale 0 is the no-effect control and ±100 the full control effect
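Kinase-Glo Plus luminescence measured ATP left after a 1 h room-temperature reaction. The reaction used 5 nM GALK, 100 uM galactose and 35 uM ATP at pH 8.0 (20 mM HEPES, 5 mM MgCl2, 60 mM NaCl, 1 mM DTT, 0.01% BSA).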
Eya2 phos inh: Eya2 (human) phosphatase inhibition; recombinant Eya2, OMFP fluorescence dephosphorylation (OMFP is methylfluorescein phosphate); Potency, µM (titrated, usually from 76.9 µM), for inactives: at the highest dose activity, negative = inhibition, usual class: inhibitors; 330,000 compounds, 0.006% hits; AID 488837; further: potency means the concentration at half of the fitted maximal effect; on the % scale 0 is the no-effect control and ±100 the full control effect
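Eya2 (0.2 uM) preincubated 10 min at ambient with compound, then OMFP substrate added at 50 uM; 10 min reaction in 50 mM HEPES pH 7.5, 50 mM NaCl, 5 uM MgCl2, 0.05% BSA, 1 mM DTT. Fluorescence read at Ex 485/Em 525 nm.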
D1 ag: activates the human D1 dopamine receptor. P21728. HEK293 T-REx D1 cells, calcium flux, agonist mode. activation, % at 2 µM. 360,000 compounds, 1% hits. AID 504660; in the data active means activation above about 30%; further: 0% is about no effect
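Agonism was scored from calcium flux recorded over 180 s (1 read/s) after pintool compound addition, following a 10-cycle baseline. Cells were inducible force-coupled HEK293 TREx D1, plated overnight at 30 C and loaded with no-wash calcium dye.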
D1 antag: blocks dopamine activation of the human D1 receptor; HEK293 TREx D1 cells, calcium flux, dopamine EC80; active compounds read low; activity change, negative = inhibition, % at 10 µM; 360,000 compounds, 3.2% hits; in the data active means activity change below about -30%; further: on the % scale 0 is the no-effect control and ±100 the full control effect
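Kinetic fluorescence of a calcium dye serves as the read-out. D1-expressing Hek293 Trex cells, induced overnight at 30 C, are exposed to compound for 180 s before an EC80 dopamine addition, then read 180 s further.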
USP2a block: blocks human ubiquitin-specific protease USP2a; O75604; USP2 core, Ub-CHOP2 coupled fluorogenic reporter, 485/531; Potency, µM (titrated, usually from 38.3 µM), without a hit: at the top dose activity change, negative = inhibition, usual class: inhibitors; 330,000 compounds, 0.01% hits; AID 463254;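 further: potency means the concentration at half of the fitted maximal effect; plate controls were DMSO wells for no effect and full inhibition by NEM control for full effect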
Target sequence (O75604 whole entry, looked up): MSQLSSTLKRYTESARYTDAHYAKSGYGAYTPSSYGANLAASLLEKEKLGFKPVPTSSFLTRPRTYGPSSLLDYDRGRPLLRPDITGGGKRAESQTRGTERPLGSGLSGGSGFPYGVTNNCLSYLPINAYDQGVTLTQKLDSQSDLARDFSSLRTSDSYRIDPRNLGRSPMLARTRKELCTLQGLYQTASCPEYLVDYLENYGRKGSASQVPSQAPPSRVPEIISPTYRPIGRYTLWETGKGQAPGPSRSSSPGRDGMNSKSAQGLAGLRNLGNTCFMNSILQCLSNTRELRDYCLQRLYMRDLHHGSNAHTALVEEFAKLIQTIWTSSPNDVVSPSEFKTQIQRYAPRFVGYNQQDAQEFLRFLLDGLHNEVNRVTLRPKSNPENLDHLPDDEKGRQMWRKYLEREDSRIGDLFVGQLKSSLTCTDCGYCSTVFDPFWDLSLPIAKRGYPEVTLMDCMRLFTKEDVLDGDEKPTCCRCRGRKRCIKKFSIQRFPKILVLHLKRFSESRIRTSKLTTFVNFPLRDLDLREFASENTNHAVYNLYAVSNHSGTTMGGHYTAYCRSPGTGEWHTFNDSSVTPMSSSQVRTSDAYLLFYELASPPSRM
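Cell-free coupled assay: 10nM USP2 core preincubated 30min RT with compound in Tris-HCl pH 8.0/CaCl2/CHAPS buffer, then 25nM Ub-CHOP2 and 25nM reporter substrate; fluorescence (Ex 485/Em 531) read after 60min RT, normalized to NEM inhibition, concentration-response curves fitted.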
D1 potentiator: potentiators of human D1 dopamine receptor | P21728 | HEK293 TREx D1 cells, calcium flux, dopamine EC20 potentiation | potentiation, % at 10 µM | 360,000 compounds, 0.036% hits | AID 504651; in the data active means potentiation above about 30%; further: 0% is about no effect
The depositor's hits bear a star. Most compounds without a hit are left out; they make up all but 3.9% or so of the library. Unless noted, the call rests on the fitted dose curve; in most records, active means well fitted inhibition curve with a large enough effect; inconclusive means small, poorly fitted or top-dose-only effect, or effect the other way; inactive means flat fitted curve, though single readings scatter.

For C=CCN1C=CC(=CC=C(C#N)C#N)C=C1 the results were GALK inh -3.3%, Eya2 phos inh 17.8%, D1 ag 96.5*, D1 antag -15.7, USP2a block inconclusive and D1 potentiator -10.0.
`Cc1ccc(C)c(NC(=O)CSc2nncn2C)c1` gave GALK inh -3.0%, Eya2 phos inh -3.1%, D1 ag -3.1, D1 antag -33.4*, USP2a block -0.7% and D1 potentiator -5.3.
For Nc1ccc(N2C(=O)c3ccccc3C2=O)c(Cl)c1 the results were Eya2 phos inh -1.9%, D1 ag -1.2, D1 antag -45.6*, USP2a block 3.3% and D1 potentiator -2.7.
O=C(CSc1nnc2ccc3ccccc3n12)Nc1ccccc1Cl was read as D1 ag -0.6, D1 antag -13.8 and D1 potentiator -0.1.
Screening Cc1cccc(NC(=O)c2oc3ccccc3c2NC(=O)c2cc(=O)c3ccc(C)cc3o2)c1 returned D1 ag 0.0, D1 antag 2.3 and D1 potentiator 0.6.
COc1ccc(Cl)cc1C(=O)NNC(=S)NC(=O)c1ccc(F)c(F)c1 was read as GALK inh -1.5%, Eya2 phos inh 17.9%, D1 ag 171.0*, D1 antag 5.6, USP2a block 4.2% and D1 potentiator -2.4.
Screening Cc1ccc(C)c(CN2C(=O)c3ccccc3S(=O)c3ccc(C(=O)NCc4ccccc4)cc32)c1 (configuration not stated) returned D1 ag 5.4, D1 antag -0.9 and D1 potentiator 0.6.
Screening COc1ccc(C2c3c(n(C)c4ccccc34)C(=O)N2CC(=O)Nc2ccccc2F)cc1 (configuration not stated) returned D1 ag 6.4, D1 antag 17.4 and D1 potentiator -1.1.
For Cc1ccc(NC(=S)NC(=O)c2ccc(-c3ccc(Cl)cc3)o2)c(O)c1 the results were GALK inh -1.8%, Eya2 phos inh -10.2%, D1 ag 0.9, D1 antag 5.3, USP2a block -4.1% and D1 potentiator -16.6.
For COc1ccc(OC)c(C(=O)CN2C(=O)N(c3ccc(C)cc3)S(=O)(=O)c3ccccc32)c1 the results were D1 ag 6.8, D1 antag 3.7 and D1 potentiator -1.2.
Screening COc1ccc(CN2C(=O)CN(C3CCCCCC3)C(=O)C2c2ccc(F)cc2)cc1 (configuration not stated) returned GALK inh -1.1%, Eya2 phos inh 0.2%, D1 ag 0.9, D1 antag 8.0, USP2a block -0.6% and D1 potentiator -3.5.
Screening O=C(CCCC(=O)OCC(=O)c1cccs1)Nc1ccc(Oc2ccccc2)cc1 returned Eya2 phos inh -2.1%, D1 ag 19.2, D1 antag -41.7*, USP2a block -1.2% and D1 potentiator -7.5.
`O=Nc1c(-c2c(O)[nH]c3cc(Br)ccc23)[nH]c2ccccc12` gave Eya2 phos inh -10.8%, D1 ag 8.8, D1 antag -56.7*, USP2a block -2.6% and D1 potentiator -9.1.
Screening Cc1ccccc1CC1C(=O)Nc2ccc(Br)cc21 (configuration not stated) returned D1 ag 48.2*, D1 antag 2.9 and D1 potentiator 31.7*.
For Fc1ccccc1CSc1nnnn1-c1ccc2c(c1)OCO2 the results were GALK inh -0.9%, Eya2 phos inh -36.1%, D1 ag 9.1, D1 antag -35.3*, USP2a block 1.2% and D1 potentiator -4.1.
`Cc1nc2cc(-c3cccc(F)c3)nn2c(C)c1CCC(=O)NC(C)CCc1ccco1` (configuration not stated) gave GALK inh 2.2%, Eya2 phos inh 5.5%, D1 ag 5.2, D1 antag -35.1* and USP2a block -5.5%.
`CCOC(=O)C1CCN(Cc2cc(=O)oc3cc(C)ccc23)CC1` gave GALK inh -0.7%, Eya2 phos inh -9.2%, D1 ag 2.9, D1 antag -6.9, USP2a block 3.2% and D1 potentiator -1.1.
Cc1cccc(-n2ncc3c(N4CCCC(C)C4)ncnc32)c1 (configuration not stated) was read as D1 ag 7.7, D1 antag 15.5 and D1 potentiator 3.1.
CCCC1=NN2C(=N)/C(=C\c3cc(C)n(-c4cc(C)cc(C)c4)c3C)C(=O)N=C2S1 was read as GALK inh -0.2%, Eya2 phos inh 5.7%, D1 ag 40.0*, D1 antag -60.3*, USP2a block 0.5% and D1 potentiator -1.3.
For O=C(CSc1nnc(-c2ccccn2)n1Cc1ccco1)c1ccc(-c2ccccc2)cc1 the results were GALK inh 0.0%, Eya2 phos inh 6.6%, D1 ag 2.5, D1 antag -89.6*, USP2a block -1.6% and D1 potentiator -5.8.
Screening COc1ccc2c(C)cc(C)nc2n1 returned GALK inh 2.5%, Eya2 phos inh 10.2%, D1 ag -0.3, D1 antag -33.2*, USP2a block 4.3% and D1 potentiator 0.1.
For NC(N)=N/N=C/c1ccc(OCc2ccccc2Cl)cc1 the results were GALK inh -0.8%, Eya2 phos inh 35.5µM*, D1 ag -1.0, D1 antag -12.0, USP2a block -28.5% and D1 potentiator 0.7.
`CCN1CCN(c2ccc(NC(=O)c3cccnc3)cc2Cl)CC1` gave GALK inh 4.7%, Eya2 phos inh -3.5%, D1 ag 1.0, D1 antag 6.8, USP2a block -3.7% and D1 potentiator -5.8.
Screening COc1ccc(C(=O)NC(C)CCc2ccccc2)c(O)c1 (configuration not stated) returned GALK inh 2.9%, Eya2 phos inh 12.3%, D1 ag 16.3, D1 antag -47.7*, USP2a block -0.1% and D1 potentiator -6.5.
`Cc1cc(C)c(S(=O)(=O)Nc2ccc(-c3ccc(N4CCCCC4)nn3)cc2)c(C)c1` gave D1 ag 2.4, D1 antag -6.8 and D1 potentiator -1.1.
CCOC(=O)C1(CCc2ccccc2)CCN(Cc2ccc(C(=O)OC)cc2)CC1 was read as GALK inh 3.8%, Eya2 phos inh -14.9%, D1 ag 8.2, D1 antag 1.0, USP2a block -12.0% and D1 potentiator 2.0.
`O=C(NCCc1ccccc1)C(=O)NCC(c1cccnc1)N1CCN(c2ccccc2)CC1` (configuration not stated) gave D1 ag 0.7, D1 antag 10.0 and D1 potentiator -3.9.
`Cc1ccc(C(=O)Nc2cccc(C(=O)OCc3cc(=O)n4nc(C5CC5)sc4n3)c2)cc1` gave D1 ag 33.0*, D1 antag -6.3 and D1 potentiator 0.2.
